The supplement of paper PMC6522484
± gives the standard deviation of the averaged measurements.

Columns and labels:
[1] = system: DLD1; experiment: cell viability (CellTiter-Glo) relative to plate median (fraction of plate median); higher = more viable cells; conditions: 5 µM; treatment time 24 h; reporter: 7TFP
Outline: (§1)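 For this screen, colorectal cancer cell lines carrying stable lentiviral TCF/Wnt firefly luciferase reporters, either 7TFP or TCF4/Wnt, were seeded into 384-well plates. A day's wait of 24 h preceded addition of library compounds at a final 5 µM, which stayed on the cells for 24 h. Firefly luciferase or CellTiterGlo luminescence, read on parallel plates, was normalised to the plate median per well, and the reported value is the mean of two independent replicates.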

[2] = system: HCT116; experiment: as above; conditions: 5 µM; treatment time 24 h; reporter: TCF4/Wnt
Outline: as §1

[3] = system: SW480; experiment: as above; conditions: 5 µM; treatment time 24 h; reporter: 7TFP
Outline: as §1

[4] = system: DLD1; experiment: TCF/Wnt firefly luciferase reporter signal relative to plate median (fraction of plate median); higher = higher Wnt reporter signal; conditions: 5 µM; treatment time 24 h; reporter: 7TFP
Outline: as §1

[5] = system: SW480; experiment: as above; conditions: 5 µM; treatment time 24 h; reporter: 7TFP
Outline: as §1

| Compound | cell viability [1] | cell viability [2] | cell viability [3] | TCF/Wnt firefly luciferase reporter signal [4] | TCF/Wnt firefly luciferase reporter signal [5] |
| --- | --- | --- | --- | --- | --- |
| OCc1c[nH]c2ccccc12 | 1.01 | 0.93 ± 0.03 | 0.948 ± 0.042 | 1.06 ± 0.064 | 0.992 ± 0.026 |
| CCCCC(=O)O[C@]1(C(=O)CO)CC[C@H]2[C@@H]3CCC4=CC(=O)CC[C@]4(C)[C@H]3[C@@H](O)C[C@@]21C | 0.981 ± 0.084 | 1.02 ± 0.11 | 0.96 ± 0.013 | 1.02 ± 0.11 | 0.997 ± 0.061 |
| CCNC(=O)CC[C@H](N)C(=O)O | 1.01 ± 0.021 | 1.03 ± 0.06 | 0.998 ± 0.018 | 1.13 ± 0.11 | 1.05 ± 0.014 |
| COC(=O)c1c(C)cc(O)cc1O | 0.999 ± 0.03 | 0.837 ± 0.23 | 1 ± 0.037 | 1.15 ± 0.014 | 0.984 ± 0.11 |
| C[C@@H]1CC(=O)c2c(ccc3c2C(=O)c2cccc(O)c2C3=O)C1 [Ochromycinone (Isoform B, compound ID 7489)] | 1.1 ± 0.035 | 1 | 0.991 ± 0.028 | 0.781 ± 0.1 | 0.867 ± 0.047 |
| NCCS(=O)(=O)O | 1.04 ± 0.021 | 1.01 ± 0.061 | 0.978 ± 0.02 | 0.9735 ± 0.00071 | 1 ± 0.037 |
| O=C1CCC(N2C(=O)c3ccccc3C2=O)C(=O)N1 (stereo not given) | 0.939 ± 0.1 | 0.972 ± 0.04 | 0.953 ± 0.03 | 1.23 ± 0.16 | 0.887 ± 0.018 |
| CCCCNC(=O)NS(=O)(=O)c1ccc(C)cc1 | 0.85 ± 0.14 | 0.982 ± 0.054 | 0.987 ± 0.033 | 0.931 ± 0.097 | 1.005 ± 0.0071 |
| FC(F)(F)c1ccccc1-n1ccnc1 | 1.02 ± 0.04 | 1.01 ± 0.017 | 1 ± 0.026 | 1.03 ± 0.064 | 0.912 ± 0.14 |
| Cc1cccc(C(=O)O)c1O | 1.02 ± 0.039 | 0.934 ± 0.078 | 0.96 ± 0.0099 | 0.869 ± 0.12 | 0.922 ± 0.059 |
| c1ccc2c(CC3=NCCN3)cccc2c1 | 1.11 ± 0.035 | 1.09 ± 0.028 | 1.09 ± 0.035 | 1.07 ± 0.12 | 0.984 ± 0.11 |
| Nc1ccc(S(N)(=O)=O)cc1 | 1.04 ± 0.081 | 0.975 ± 0.031 | 1.065 ± 0.0071 | 1.04 | 1.02 ± 0.073 |
| O=c1[nH]cnc2nc[nH]c12 | 0.987 ± 0.061 | 1.04 | 0.913 ± 0.044 | 0.969 ± 0.043 | 1 |
| CC(=O)Nc1cc2nc3ccccc3oc-2cc1=O [N-Acetylquestiomycin A] | 0.985 ± 0.092 | 1.1 ± 0.057 | 1.06 ± 0.087 | 1.24 ± 0.12 | 1.145 ± 0.0071 |
| CC[C@@H](CO)NCCN[C@@H](CC)CO | 0.963 ± 0.12 | 1.03 ± 0.021 | 1.02 ± 0.059 | 1.2 ± 0.05 | 1.19 ± 0.035 |
| NC(N)=O | 1.03 ± 0.014 | 0.988 ± 0.088 | 0.999 ± 0.044 | 0.898 ± 0.0028 | 0.934 ± 0.076 |
| CC(C)C[C@H]1C(=O)N2CCC[C@H]2C(=O)N1O [Cyclo(hydroxyleucylprolyl)] | 0.978 ± 0.074 | 0.973 ± 0.081 | 0.988 ± 0.088 | 0.949 ± 0.0042 | 1.05 ± 0.071 |
| CCOC(=O)c1ccc(O)cc1 | 0.925 ± 0.019 | 0.89 ± 0.056 | 1.004 ± 0.0078 | 1.01 | 0.998 ± 0.059 |
| CCOC(=O)C1=C[C@]2(CC)CCCN3CCc4c(n1c1ccccc41)[C@@H]32 | 0.916 ± 0.016 | 1.01 ± 0.088 | 0.995 ± 0.0071 | 1.02 ± 0.067 | 0.782 ± 0.079 |
| C[C@@](Cc1ccc(O)c(O)c1)(NN)C(=O)O | 1.01 ± 0.015 | 0.981 ± 0.098 | 1.02 ± 0.067 | 0.8725 ± 0.005 | 0.95 ± 0.13 |
| CC(C)=CC1C(CO)C1(C)C (stereo not given) | 0.996 ± 0.049 | 0.948 ± 0.061 | 1.02 ± 0.014 | 0.984 ± 0.052 | 0.97 ± 0.18 |
| CCC(C)C(N)=O (stereo not given) [2-Methylbutyramide] | 1.06 ± 0.028 | 1.05 ± 0.021 | 1.01 ± 0.018 | 1.16 ± 0.071 | 1.045 ± 0.0071 |
| COc1cc(OC)c2c(=O)c(-c3ccccc3)c(C)oc2c1OC | 1.07 ± 0.15 | 1.05 ± 0.078 | 1.01 ± 0.052 | 1 ± 0.069 | 0.9545 ± 0.00071 |
| CC(=O)O[C@H]1C[C@@H]2CC[C@@H]3[C@H](CC[C@@]4(C)[C@H]3C[C@H]([N+]3(C)CCCCC3)[C@@H]4OC(C)=O)[C@@]2(C)C[C@@H]1N1CCCCC1 | 0.976 ± 0.077 | 1.03 | 1.004 ± 0.0092 | 1.03 ± 0.1 | 1.1 ± 0.014 |
| COC(=O)C1=C(C)NC(C)=C(C(=O)OCCN(C)Cc2ccccc2)C1c1cccc([N+](=O)[O-])c1 (stereo not given) | 0.914 ± 0.074 | 1.02 ± 0.1 | 0.98 ± 0.042 | 0.941 ± 0.13 | 0.951 ± 0.065 |
| C[C@@H]1O[C@@H](OC[C@H]2O[C@@H](Oc3c(-c4ccc(O)c(O)c4)oc4cc(O)cc(O)c4c3=O)[C@H](O)[C@@H](O)[C@@H]2O)[C@H](O)[C@H](O)[C@H]1O [RUTOSIDE  (rutin)] | 0.972 | 0.881 ± 0.16 | 1.01 ± 0.016 | 1.03 ± 0.042 | 0.769 ± 0.53 |
| CNCCC(Oc1ccc(C(F)(F)F)cc1)c1ccccc1 (stereo not given) | 0.9505 ± 0.00071 | 0.952 ± 0.12 | 0.948 ± 0.069 | 1.2 ± 0.26 | 0.993 ± 0.052 |
| CC(=O)OC[C@H]1O[C@@H](Oc2cc(OC(C)=O)c3c(=O)cc(-c4ccc(OC(C)=O)cc4)oc3c2)[C@H](OC(C)=O)[C@@H](OC(C)=O)[C@@H]1OC(C)=O | 1.02 ± 0.021 | 1.11 | 0.992 ± 0.054 | 1.07 ± 0.13 | 0.938 ± 0.036 |
| C[C@@H]1C[C@H]2[C@@H]3C[C@H](F)C4=CC(=O)C=C[C@]4(C)[C@@]3(F)[C@@H](O)C[C@]2(C)[C@@]1(O)C(=O)CO | 1.05 ± 0.057 | 0.889 ± 0.02 | 1.03 ± 0.028 | 1.02 ± 0.14 | 0.986 ± 0.076 |
